From PubChem BioAssay AID2073 (Sanford-Burnham Center for Chemical Genomics, 2009)
About 570 (0.2%) of roughly 290,000 compounds were called active. Inconclusive results (about 1%) are left out. No stated cut-off is given here; in the data, active means inhibition mostly above about 51% (no sharp cut-off); inconclusive means no clear call, values can overlap the other calls; inactive means mostly below about 53%. What follows is part of a selection rich in actives, with near analogues and random picks from the rest.

Target: Voltage-dependent N-type calcium channel subunit alpha-1B (Homo sapiens) (UniProt Q00975)
Sequence (Q00975 whole entry, looked up): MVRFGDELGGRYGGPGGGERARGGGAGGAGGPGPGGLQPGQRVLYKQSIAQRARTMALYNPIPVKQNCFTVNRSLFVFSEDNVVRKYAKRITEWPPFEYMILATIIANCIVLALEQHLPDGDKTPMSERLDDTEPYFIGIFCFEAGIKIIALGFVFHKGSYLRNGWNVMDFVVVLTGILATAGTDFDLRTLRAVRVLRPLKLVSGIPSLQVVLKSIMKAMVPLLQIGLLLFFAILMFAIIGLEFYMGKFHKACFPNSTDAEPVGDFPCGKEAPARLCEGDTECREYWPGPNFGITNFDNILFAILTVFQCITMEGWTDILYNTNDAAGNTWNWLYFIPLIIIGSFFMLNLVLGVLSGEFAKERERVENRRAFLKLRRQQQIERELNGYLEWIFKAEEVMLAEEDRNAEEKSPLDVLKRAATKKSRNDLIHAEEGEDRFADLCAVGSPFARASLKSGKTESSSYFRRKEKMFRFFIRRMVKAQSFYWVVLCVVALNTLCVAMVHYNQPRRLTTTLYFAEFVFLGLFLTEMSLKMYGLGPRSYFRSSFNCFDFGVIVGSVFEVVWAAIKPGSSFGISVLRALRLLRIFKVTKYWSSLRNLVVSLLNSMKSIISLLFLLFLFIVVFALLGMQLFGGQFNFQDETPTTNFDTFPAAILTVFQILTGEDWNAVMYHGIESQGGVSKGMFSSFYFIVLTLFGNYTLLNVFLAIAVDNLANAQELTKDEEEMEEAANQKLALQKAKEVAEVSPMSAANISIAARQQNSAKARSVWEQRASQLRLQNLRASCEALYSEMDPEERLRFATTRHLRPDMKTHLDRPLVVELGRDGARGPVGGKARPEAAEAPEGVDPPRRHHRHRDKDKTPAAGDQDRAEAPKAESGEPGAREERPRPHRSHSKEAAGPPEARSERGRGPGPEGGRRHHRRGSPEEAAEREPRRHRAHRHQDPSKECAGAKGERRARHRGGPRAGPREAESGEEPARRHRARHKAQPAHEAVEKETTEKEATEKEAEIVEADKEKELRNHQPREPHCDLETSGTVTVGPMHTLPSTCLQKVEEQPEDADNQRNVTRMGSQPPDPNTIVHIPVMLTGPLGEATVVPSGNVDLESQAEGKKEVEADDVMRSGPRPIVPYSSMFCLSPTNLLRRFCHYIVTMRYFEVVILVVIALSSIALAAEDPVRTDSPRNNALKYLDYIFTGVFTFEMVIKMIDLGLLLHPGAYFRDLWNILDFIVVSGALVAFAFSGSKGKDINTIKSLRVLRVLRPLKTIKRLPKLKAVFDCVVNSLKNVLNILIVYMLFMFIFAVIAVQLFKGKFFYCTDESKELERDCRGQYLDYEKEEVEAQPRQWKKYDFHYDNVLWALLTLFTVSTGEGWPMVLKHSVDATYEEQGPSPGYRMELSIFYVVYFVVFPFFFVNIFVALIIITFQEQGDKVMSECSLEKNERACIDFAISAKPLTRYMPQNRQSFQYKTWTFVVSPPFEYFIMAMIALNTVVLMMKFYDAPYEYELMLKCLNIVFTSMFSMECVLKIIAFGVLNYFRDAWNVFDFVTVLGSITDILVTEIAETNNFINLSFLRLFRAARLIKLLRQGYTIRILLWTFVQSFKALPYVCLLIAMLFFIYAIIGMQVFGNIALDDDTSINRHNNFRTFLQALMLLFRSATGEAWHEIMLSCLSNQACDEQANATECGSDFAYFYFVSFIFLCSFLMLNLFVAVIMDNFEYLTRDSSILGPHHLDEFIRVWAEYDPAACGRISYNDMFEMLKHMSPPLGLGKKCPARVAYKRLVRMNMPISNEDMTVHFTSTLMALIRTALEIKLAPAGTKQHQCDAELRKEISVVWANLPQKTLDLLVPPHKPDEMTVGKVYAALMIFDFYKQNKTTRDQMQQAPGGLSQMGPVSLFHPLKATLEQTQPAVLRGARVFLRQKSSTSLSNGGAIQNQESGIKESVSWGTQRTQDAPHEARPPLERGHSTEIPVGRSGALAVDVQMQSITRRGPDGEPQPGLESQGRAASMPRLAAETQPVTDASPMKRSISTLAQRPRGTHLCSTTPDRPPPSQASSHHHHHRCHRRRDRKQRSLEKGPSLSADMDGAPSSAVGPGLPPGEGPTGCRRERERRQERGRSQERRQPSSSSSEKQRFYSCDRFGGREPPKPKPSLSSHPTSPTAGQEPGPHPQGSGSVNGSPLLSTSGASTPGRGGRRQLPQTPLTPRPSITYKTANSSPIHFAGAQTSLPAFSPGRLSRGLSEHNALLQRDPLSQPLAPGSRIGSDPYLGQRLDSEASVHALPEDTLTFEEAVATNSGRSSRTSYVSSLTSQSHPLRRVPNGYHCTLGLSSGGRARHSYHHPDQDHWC
Assay: inhibitors of Mint1-CaV2.2 protein interaction, biochemical, HTRF (AID 2073)
Conditions: at 20 µM, stronger effect = higher value
[1] = measured here: average of repeat tests

Row | Compound | inhibition | inhibition [1]
1 | Fc1ccccc1Nc1nc2c(s1)CCc1ccccc1-2 | 94.8% (active) | 
2 | Cc1ccc(S(=O)(=O)N2c3ccccc3OCC2C(C)(C)C)cc1 (stereo not given) | 1.7% (inactive) | 
3 | C=CCOc1ccc(/C=C2\SC(N)=NC2=O)cc1OC | 10.2% (inactive) | 
4 | O=C(NCc1ccccc1)c1ccc2nc(-c3ccco3)c(-c3ccco3)nc2c1 | 55.4% (inactive) | 20.4%
5 | COC(=O)c1sccc1NC(=O)c1ccc(C)o1 | 19.2% (inactive) | 
6 | O=S(=O)(c1ccc(Cl)cc1)N1CCCCCC1 | 13.9% (inactive) | 
7 | CC(=O)c1ccc(N2CCN(C(=O)c3nn(C)c4c3CS(=O)(=O)c3ccccc3-4)CC2)cc1 | 9% (inactive) | 
8 | CCCCc1ccc(-c2csc(/C(C#N)=C\c3ccco3)n2)cc1 | 57.8% (active) | 
9 | Cc1ccc(C)c(N(C(=O)c2csnn2)C(C(=O)NC2CCCCC2)c2ccccn2)c1 (stereo not given) | 1.3% (inactive) | 
10 | Brc1ccc(/C=C/C=N/Nc2nc3ccccc3s2)cc1 | 5.3% (inactive) | 
11 | COC(=O)N1CC(c2ccccc2)CC1=O (stereo not given) | -7.4% (inactive) | 
12 | O=C(O)c1ccc(-c2ccc(/C=c3/sc4nc5ccccc5n4c3=O)o2)cc1Cl | 28.8% (inactive) | 
13 | COc1cc(/C=C/c2ccc3c(Br)cc(Br)c(O)c3n2)ccc1O | 56.6% (active) | 
14 | Clc1ccc2nnnc(-c3ccccc3)c2c1 | 8.1% (inactive) | 
15 | O=C(Nc1ccc(N2CCOCC2)cc1)Nc1ccc2nc(-c3ccco3)c(-c3ccco3)nc2c1 | 48.8% (inactive) | 
16 | O=C(CN1C2CCCC1CC(NC(=O)c1ccccc1)C2)Nc1ccccc1 (stereo not given) | 8.3% (inactive) | 
17 | Cc1oc(-c2ccc3c(c2)OCCO3)cc1C(=O)NC(CCC(=O)O)C(=O)O (stereo not given) | 20.1% (inactive) | 
18 | CCc1nnc(N/N=C/c2c(Cl)cccc2Cl)n1N | -7.9% (inactive) | 
19 | Cc1ccnc(NS(=O)(=O)c2ccc(NC(=O)C3CCCO3)cc2)n1 (stereo not given) | -3% (inactive) | 
20 | O=C(N/N=C/c1ccc([N+](=O)[O-])o1)c1cn(-c2ccccc2)nc1-c1ccccc1 | 60.4% (inactive) | 2.1%
21 | Nc1cc([N+](=O)[O-])ccc1O | 2.9% (inactive) | 
22 | Cc1ccc(NC(=O)c2nsc(Cl)c2Cl)cc1 | 18.9% (inactive) | 
23 | CCOC(=O)c1c(N2C(=O)C3CC(C)=C(C)CC3C2=O)sc(C)c1C (stereo not given) | -2.7% (inactive) | 

Row | Compound | inhibition | inhibition [1]
24 | COc1ccc2[nH]c(=O)c(CN(Cc3ccco3)C(c3nnnn3Cc3ccccc3)C(C)C)cc2c1 (stereo not given) | 12.1% (inactive) | 
25 | O=C(Nc1ccc(C2=NCCN2)cc1)c1ccc(C(=O)Nc2ccc(C3=NCCN3)cc2)c([N+](=O)[O-])c1 | 30.7% (inactive) | 
26 | CC(=O)Nc1ccc(/C=N/Nc2ccc(C(=O)c3c(C)cc4ccccn34)cc2[N+](=O)[O-])cc1 | 50.4% (inactive) | 29.6%
27 | O=C(NNc1nc(-c2ccccc2)cs1)c1ccccc1 | -28.9% (inactive) | 
28 | CCC1Oc2ccc(C)cc2N(CC(=O)N(Cc2cccnc2)Cc2cccc(F)c2)C1=O (stereo not given) | -3.3% (inactive) | 
29 | COc1ccc(CCN(C(=S)Nc2ccccc2)C2CC(=O)N(c3ccccc3)C2=O)cc1 (stereo not given) | 6.3% (inactive) | 
30 | COc1ccc(S(=O)(=O)N2c3ccccc3OCC2C(C)(C)C)cc1 (stereo not given) | 50.4% (active) | 
31 | CC(C)c1csc(CN2CCC(CO)(Cc3cccc(F)c3)CC2)n1 | -1.1% (inactive) | 
32 | O=C(O)c1cc(C(=O)O)cc(-c2ccc(/C=c3/sc4nc5ccccc5n4c3=O)o2)c1 | 67% (active) | 
33 | Cc1ccc(NC(=O)c2cc(N3C(=O)C=CC3=O)ccc2Cl)cc1C | 59.1% (active) | 
34 | CNc1ccc(Br)cc(C(=O)/C=C/c2cccc(Cl)c2Cl)c1=O | 41.9% (inactive) | 
35 | O=C(N/N=C/c1ccco1)c1cc(-c2ccc3ccccc3c2)n[nH]1 | 5.5% (inactive) | 
36 | O=C(NCc1ccc(F)cc1)C1CCCN1C(=O)Nc1cccc(F)c1 (stereo not given) | 8.7% (inactive) | 
37 | COc1ccc(N=C2NC(=O)/C(=C\c3ccco3)S2)cc1 | 81.2% (active) | 
38 | CCOC(=O)N1CCN(c2ccccc2OC)CC1 | -13.4% (inactive) | 
39 | Fc1ccc(N=c2ssnc2Cl)c(F)c1 | 91.2% (active) | 
40 | O=C([C@@H]1Cc2ccccc2CN1)N1CCN(Cc2ccccc2)CC1 | 8.9% (inactive) | 
41 | COCC(=O)NNC(=O)c1ccccc1OC | -3.5% (inactive) | 
42 | O=C1CCCN1c1cc(Cl)ccc1Cl | -4.5% (inactive) | 
43 | CN(C)c1nc(=NCc2ccco2)ss1 | 67.8% (active) | 
44 | Cc1cc(C)c2c(=O)n(CC(=O)Nc3ccc(Cl)cc3)sc2n1 | 23.2% (inactive) | 
45 | N#Cc1ccc(N=c2ssnc2Cl)cc1 | 44.2% (inactive) | 
46 | Nc1nc(N2CCN(c3ccccc3)CC2)n[nH]1 | -13.2% (inactive) | 

Row | Compound | inhibition | inhibition [1]
47 | COc1c(S(=O)(=O)NCCCn2ccnc2)ccc(Cl)c1Cl | -0.3% (inactive) | 
48 | O=C(N/N=C/c1ccc[nH]1)c1ccc(O)cc1 | 38.2% (inactive) | 
49 | COc1cc(CN(C(=O)c2ccco2)C2CCS(=O)(=O)C2)cc(OC)c1OC (stereo not given) | 11.2% (inactive) | 
50 | CCOC(=O)N1CCC(C(=O)NNC(=O)c2ccc(Cl)cc2Cl)CC1 | 6.9% (inactive) | 
51 | N#CC1(C#N)[C@@H](C(=O)C23CC4CC(CC(C4)C2)C3)C12CCOCC2 | 0% (inactive) | 
52 | O=C1CCC/C(=N/NC(=O)c2sc3ccccc3c2Cl)C1 | 8.3% (inactive) | 
53 | O=C(COC(=O)c1ccc(NS(=O)(=O)c2cccs2)cc1)NCC1CCCO1 (stereo not given) | -3% (inactive) | 
54 | O=C(c1ccco1)N1CCN(Cc2cccc3ccccc23)CC1 | 3.9% (inactive) | 
55 | Cc1ccc2[nH]c(=O)c(CNC(C)C)cc2c1 | 15.1% (inactive) | 
56 | Cc1ccc(C(C)C)c(OCc2ccc(C(=O)N/N=C/c3ccc(O)c(O)c3)cc2)c1 | 20.5% (inactive) | 
57 | CCCC(=O)N(Cc1cc(=O)[nH]c2ccccc12)c1ccc(C)cc1 | 14.9% (inactive) | 
58 | N/C(Cc1cccc2ccccc12)=N\OC(=O)c1ccc(Br)o1 | 56.5% (active) | 
59 | CC(C)c1csc(CN2CCN(Cc3ccccc3)C(CCO)C2)n1 (stereo not given) | 11.5% (inactive) | 
60 | Cc1cc(Br)ccc1OCCN1CCCC1 | 1.2% (inactive) | 
61 | CC1=C(C(=O)O)N2C(=O)[C@@H](NC(=O)[C@H](N)c3ccccc3)[C@H]2SC1 | -20.5% (inactive) | 
62 | CC(=O)Nc1nc2c(s1)CCc1ccccc1-2 | -3.5% (inactive) | 
63 | Cn1cc([N+](=O)[O-])c(C(=O)NCc2ccco2)n1 | -1.5% (inactive) | 
64 | FC(F)(F)Oc1ccc(NC(=S)NCCCN2CCOCC2)cc1 | -16.9% (inactive) | 
65 | CCn1c(SCC(=O)N2CCC(C)CC2)nc2c1c(=O)n(C)c(=O)n2C | 2.5% (inactive) | 
66 | CCCc1ccc(-c2cc(C(=O)N/N=C/c3ccc([N+](=O)[O-])o3)c3ccccc3n2)cc1 | 27.9% (inactive) | 
67 | O=C(NCCc1c[nH]c2ccccc12)C(F)(F)C(F)F | -6.3% (inactive) | 
68 | CCOC(=O)c1cnn(-c2cc(C)cc(C)c2)c1N | 3.5% (inactive) | 
69 | Clc1ccc(N=c2ssnc2Cl)cc1 | -17.4% (inactive) | 

Row | Compound | inhibition | inhibition [1]
70 | CCc1nnc(NC(=O)C2CC(=O)N(c3ccc4c(c3)OCCO4)C2)s1 (stereo not given) | 3% (inactive) | 
71 | O=C1C2C3C=CC(C3)C2C(=O)N1c1n[nH]c(-c2ccccc2)n1 (stereo not given) | 11% (inactive) | 
72 | O=C(CSc1nnc(SCc2ccccc2)s1)N/N=C/C=C/c1ccco1 | 50.1% (active) | 
73 | CCOCCn1c(=NC(=O)c2cc(Cl)sc2Cl)sc2cc(S(N)(=O)=O)ccc21 | 53.8% (active) | 
74 | CCOC(=O)C1=C(O)c2ccccc2C(=O)/C1=C\c1ccc(C)cc1 | 49.4% (inactive) | 
75 | Nc1ccc(-c2nc3ccccc3[nH]2)cc1 | 5.5% (inactive) | 
76 | CC(=O)CN1C(=O)NC(c2ccccc2)(c2ccccc2)C1=O | 12.2% (inactive) | 
77 | O=C(Nc1ccccc1)c1ccc2nc(-c3ccco3)c(-c3ccco3)nc2c1 | 57.1% (inactive) | -4.3%
78 | CCCN(CCC)CCCNC(=O)C1CCN(S(=O)(=O)c2cccc3nsnc23)CC1 | -0.6% (inactive) | 
79 | CC(NCC(O)c1ccc([N+](=O)[O-])cc1)C12CC3CC(CC(C3)C1)C2 (stereo not given) | 0.6% (inactive) | 
80 | CC(C)OC(=O)c1cc2c(ccn2-c2ccc(F)cc2)n1CC(=O)N1CCN(C(=O)c2ccco2)CC1 | 40.4% (inactive) | 
81 | CCOC(=O)C1C(=O)NC(SC)=C(C#N)C1c1ccccc1F (stereo not given) | -5.1% (inactive) | 
82 | NCCOc1ccc(C2CCCCC2)cc1 | -11.4% (inactive) | 
83 | COc1ccc(-c2nnc(SCC(=O)NC(=O)NCc3ccccc3)o2)cc1 | 55.3% (active) | 
84 | CCOc1ccc(N2C(=O)CC(S/C(N)=N/N=C/c3cccs3)C2=O)cc1 (stereo not given) | 10.6% (inactive) | 
85 | CCCOc1cccc(C(=O)O)c1 | -5.1% (inactive) | 
86 | O=C(NCCCN1CCOCC1)c1sc2cc(F)ccc2c1Cl | -0.7% (inactive) | 
87 | CNC(=S)N(CCc1ccccc1)Cc1cc2cc(OC)c(OC)cc2[nH]c1=O | 65.8% (active) | 
88 | Cc1nc2ncccn2c1-c1csc(Nc2ccc(O)cc2)n1 | 25% (inactive) | 
89 | O=C(N/N=C/c1sc(N2CCOCC2)nc1-c1ccccc1)c1cccc(S(=O)(=O)N2CCCC2)c1 | 51.1% (active) | 
90 | CCn1ccnc1CN(C)C(=O)c1ccc(OC2CCN(CCc3ccccc3)CC2)cc1 | 6.5% (inactive) | 
91 | O=C(COC(=O)c1cc(-c2ccco2)nc2ccccc12)NCc1ccccc1 | 25.4% (inactive) | 
